ChEMBL document CHEMBL4513216, “Probing the Open Global Health Chemical Diversity Library for Multistage-Active Starting Points for Next-Generation Antimalarials” (ACS Infect Dis, 2020)
In all, about 69,000 compounds went through this assay and about 8,600 (12%) showed an effect of 50% or more. For the sample, strong results were picked, then their nearest neighbours and some compounds at random.

tested on: Plasmodium berghei; experiment: Screen against P. berghei liver stage (PbLuc), transformed with Luciferase, at 10uM; assay type: functional, HepG2; details: tested at 10 uM

Row | Compound | INHIBITION [%]
1 | CCOc1cc(NC(=O)N2CCC(c3nnc[nH]3)CC2)ccc1C | 56.6
2 | Cc1nc(C)n(CC2CCCN2CC(=O)NCCc2ccccc2)n1 (stereo not given) | 9.54
3 | CCc1nc(CCNc2ccc(S(N)(=O)=O)cc2C#N)cs1 | 42.4
4 | O=C(O)CN1CCC(C(F)(F)F)CC1 | 2.4
5 | Cc1ncc(CN(Cc2ccccn2)Cc2ccccc2Cl)n1C | 69.4
6 | Cc1csc2c(N3CCC(NCCCc4cnn(C)c4)CC3)ncnc12 | 31.6
7 | CCn1cnnc1CNC(=O)N1CCN(Cc2ccco2)CC1 | -2.19
8 | COc1ccc(-c2cccc(CC3(C(=O)O)CCOCC3)c2)cc1 | 29.2
9 | O=C(c1cccc(F)c1)N1CC[C@H]2[C@H]1CCN2CC1CCOCC1 | 59
10 | CS(=O)(=O)c1ccc(-c2cnc(C3CCCN3)cn2)cc1 (stereo not given) | 45.95
11 | CCOc1ccccc1C(CC(=O)Nc1ccccn1)NC(C)=O (stereo not given) | -10.45
12 | O=C(NCCCN1CCOCC1)c1ccn(COc2ccc(Br)cc2)n1 | 47.4
13 | CCN(Cc1ccco1)C(C)c1nc(C)no1 (stereo not given) | -97.2
14 | CCc1n[nH]c(C2CN(C(=O)c3cnc(C)nc3CC)CCO2)n1 (stereo not given) | -49.5
15 | CC(C)NC(=O)[C@@H]1C[C@H]2OCC[C@H]2N(Cc2ccc3ccccc3n2)C1 | 19.4
16 | CC(C)CC1SCC(=O)Nc2c1cnn2-c1ccccc1F (stereo not given) | 13
17 | CCn1cc(C(=O)NCCN2CCCc3ccccc32)c(C)n1 | 12.9
18 | Cn1cnc2cc(C(=O)N3CCN(CCO)[C@@H]4CS(=O)(=O)C[C@@H]43)ccc21 | 73.6
19 | COc1cc(I)c(Cl)cc1C(=O)N(C)CC(C)(C)O | 29
20 | CN(c1ccc(C(=O)NCCCN2CCCC2)c(Cl)c1)S(C)(=O)=O | 40.9
21 | Cc1nc2ccc(C(=O)N3CC[C@H](O)[C@@H](N4CCOCC4)CC3)cc2[nH]1 | -5.71
22 | Cc1nc(CN(CCS(C)(=O)=O)C(C)C)cs1 | 53.6
23 | CCN(C(=O)CN1CCn2c(C)nnc2C1)C1=CCCCC1 | -6.46
24 | CCc1ccc(C(=O)NCc2cccc(S(=O)(=O)NC)c2)o1 | -14
25 | O=C(Cn1nnn(-c2cccs2)c1=O)NCC1CCOC1 (stereo not given) | 13.7
26 | Cc1cccc(C(=O)N2CCCCC2c2nc3cc(F)ccc3[nH]2)n1 (stereo not given) | 39.1
27 | Cc1cc(F)ccc1-c1ccccc1CC1CNCCNC1=O (stereo not given) | 71.2
28 | Cn1cc(C(=O)NCc2cn3c(n2)CN(Cc2ccccn2)CC3)cn1 | 53
29 | CCn1ccnc1CN1CCN(c2ncnc3ccccc23)CC1 | -66.4
30 | O=C(Cn1ccc(=O)cc1)N1C[C@@H]2CC[C@H]1CN(c1ncccn1)C2 | 15.3
